Laboratory results published in PubChem BioAssay AID1903 (Southern Research Specialized Biocontainment Screening …, 2009).
“And” between values parts separate entries of the source, which are not always exact repeats. Identical values can stand only once. About 1,200 (0.39%) of roughly 310,000 compounds were called active. The rule behind the calls is not given here. Not all results are given here. Results with a measured potency or affinity are listed apart.

Biological target: Large T antigen (Simian virus 40) (UniProt P03070)
Test: SV40 large T antigen inhibitors, biochemical (AID 1903)
Conditions: SV40 large T antigen ATPase/helicase inhibition assay; at 20 µM; hits give high values

Large T antigen (Simian virus 40), sequence (P03070 whole entry, looked up): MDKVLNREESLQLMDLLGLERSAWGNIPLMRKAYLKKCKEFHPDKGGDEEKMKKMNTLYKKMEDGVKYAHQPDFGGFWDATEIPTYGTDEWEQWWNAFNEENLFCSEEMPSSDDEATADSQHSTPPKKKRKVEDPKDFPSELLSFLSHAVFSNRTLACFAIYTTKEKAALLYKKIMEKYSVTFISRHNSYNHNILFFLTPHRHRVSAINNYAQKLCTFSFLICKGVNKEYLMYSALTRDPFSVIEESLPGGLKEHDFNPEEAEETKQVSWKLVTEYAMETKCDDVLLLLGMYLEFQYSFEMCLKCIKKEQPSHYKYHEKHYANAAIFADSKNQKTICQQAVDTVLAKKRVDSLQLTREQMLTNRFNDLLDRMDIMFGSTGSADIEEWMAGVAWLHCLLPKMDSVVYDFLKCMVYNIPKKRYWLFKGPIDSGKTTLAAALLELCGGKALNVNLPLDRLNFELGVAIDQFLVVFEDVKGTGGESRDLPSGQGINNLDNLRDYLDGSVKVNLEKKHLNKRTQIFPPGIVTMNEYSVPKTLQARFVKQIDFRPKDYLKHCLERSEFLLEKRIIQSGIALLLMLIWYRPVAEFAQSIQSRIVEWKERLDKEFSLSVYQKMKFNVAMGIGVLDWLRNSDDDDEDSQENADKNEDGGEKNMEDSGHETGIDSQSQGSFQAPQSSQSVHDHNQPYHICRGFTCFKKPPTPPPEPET

inhibition, inactive:
COc1ccc(CCN2C(=O)NC(NS(=O)(=O)c3ccc(Cl)cc3)(C(F)(F)F)C2=O)cc1OC (stereo not given) 12.9%, O=C(COC(=O)C1COc2ccccc2O1)Nc1cccc(S(=O)(=O)N2CCCCC2)c1 (stereo not given) 11.3%, CN(c1ccc(C(=O)Nc2ccc3c(c2)OCO3)cc1)S(C)(=O)=O 14.1%, Cc1c(CC(=O)N2CCN(C(=O)C3COc4ccccc4O3)CC2)c(=O)oc2c(C)c(O)ccc12 (stereo not given) 24.4%, COc1ccc2c(C)c(CC(=O)N3CCN(C(=O)C4COc5ccccc5O4)CC3)c(=O)oc2c1C (stereo not given) 12%, Cc1cccn2c(=O)c3cc(C(=O)NC4CCCCC4)c(=N)n(Cc4ccccc4)c3nc12 5.16%, Cc1nc2sc3c(c2c2nc(-c4ccco4)nn12)CCCC3 14.8%, Cc1nc2sc3c(c2c(=O)o1)CCC3 9.19%, COc1ccc(C(=O)NCC(=O)OCc2ccccc2F)cc1 6.15%, O=C(COc1ccc(S(=O)(=O)N2CCOCC2)cc1)NCCCn1ccnc1 7.23%, COc1cccc(CNS(=O)(=O)c2c(C(=O)N3CCCCCC3)c(C)n(C)c2C)c1 2.83%, CC(C)CN(CC(C)C)C(=O)CN1C(=O)NC2(CCc3ccccc3C2)C1=O (stereo not given) 23.5%, N#Cc1c(N)sc2c1CCCCCC2 32%, N#Cc1c(N)sc(=S)c2c1CCCC2 29.3%, Cn1c(CNC(=O)c2ccc3c(c2)OCO3)nnc1SCC(=O)Nc1ccccc1Cl 10.7%, Nc1ccc(OCCc2ccccc2)cc1 30.9%, COc1ccc(Cc2c(N)nc(N)nc2N)cc1 -2.12%, CC(C)C1N=C2c3ccccc3N=C(SCC(=O)NCCc3ccc(S(N)(=O)=O)cc3)N2C1=O (stereo not given) 1%, CC(C)C1N=C2c3ccccc3N=C(SCC#N)N2C1=O (stereo not given) 6.69%, Cc1ccc(-c2nnc(SCC(=O)N3c4ccccc4NC(=O)C3(C)C)n2N)cc1 4.15%, O=Cc1ccc(O)c(O)c1 34.4%, CCOc1ccc(/C=C\C(C)=N\O)cc1 29.6%, COc1cc(/C=C/c2ccc(O)cc2)cc(OC)c1 11.3% and 1.99%, O=C(/C=C/c1ccc(O)c(O)c1)NC(=O)c1ccccc1O 6.12%, Cc1ccc(/C=C/C(=O)c2ccccc2O)cc1 11.7%, CC(/C=C/c1ccccc1)=N/O 10.9%, COc1cc(/C=C/C(=O)O)ccc1O 24.2%, Nc1cccc(/C=C/C(=O)O)c1 15.7%, Cc1nc2ccccc2c(=O)n1-c1ccc(NS(=O)(=O)c2ccccc2)cc1 -1.73%, NC(=O)C1CCN(C(=O)c2cccc3ccccc23)CC1 16.8%, CCOC(=O)CC1C(=O)NCCN1C(=O)c1ccc(Cl)cc1Cl (stereo not given) 3.58%, Fc1ccc(C2c3cccn3CCN2C(=S)Nc2cccc(F)c2)cc1 (stereo not given) 6.14%, Cn1c(=O)c(C(=O)CN2CCN(S(=O)(=O)c3ccccc3)CC2)c(N)n(Cc2ccccc2)c1=O 2.73%, COC(=O)C1C(=O)c2c([nH]c(C(=O)OC3CCCCC3)c2C)CC1C (stereo not given) 0.84%, O=C1OC(c2ccc3c(c2)OCO3)N(C(=O)c2ccc(Cl)c(Cl)c2)c2ccccc21 (stereo not given) 10.3%, CCCC(=O)N(c1ccc2oc(=O)sc2c1)S(=O)(=O)c1ccccc1 22.9%, COc1ccc(C(CNC(=O)COc2ccccc2)N2CCOCC2)cc1 (stereo not given) 5.3%, CCCc1cc(=O)[nH]c(SCCCCN2C(=O)c3ccccc3C2=O)n1 16.4%, CC(C)c1ccc(/C=C/C(=O)O)cc1 15.3%, O=C(/C=C/c1ccc(O)cc1)c1c(O)cc(O)cc1O 3.62%, CC1Cc2ccccc2N1CC(=O)Nc1ccc(N2CCOCC2)cc1 (stereo not given) 27%, CC(Nc1ccc2c(c1)OCCO2)C(=O)N1c2ccccc2CC1C (stereo not given) 16.6%, O=C1CCNc2ccc(-c3ccccc3)cc21 5.5%, c1ccc(-c2ccc3c(c2)NC(C2Nc4cc(-c5ccccc5)ccc4O2)O3)cc1 (stereo not given) 19.8%, Nc1cccc2c1C(=O)N(Cc1cccc(Cl)c1)C2=O 1.68%, O=C1c2ccccc2C(=O)N1Cc1cc(Cl)c(O)c([N+](=O)[O-])c1 6.24%, O=C(c1cccs1)N1CCCC(N2CCN(c3ccc(F)cc3)CC2)C1 (stereo not given) 7.59%, Cn1c(=O)n(Cc2ccccc2F)c2ccccc21 9.44%, NS(=O)(=O)c1ccc(N=Nc2ccc(O)c3ncccc23)cc1 13.3%, Nc1nc(O)c(N=Nc2ccc(S(N)(=O)=O)cc2)c(=O)[nH]1 -12.8%, COc1ccc2[nH]c(=O)c(CN(CCO)S(=O)(=O)c3ccc4c(c3)OCCO4)cc2c1 -3.52%, O=[N+]([O-])c1ccc(O)c2ncccc12 -8.5% and 12.1%, O=[N+]([O-])c1cc(Cl)c(O)c2ncccc12 14.7%, COCc1cc(SC2CCCCC2)nc(C)n1 10.5%, O=C(CSc1nc2[nH]ncc2c(=O)[nH]1)Nc1nccs1 12.6%, CCN(CC1CCCO1)C(=O)CCc1nnc(CCc2ccc(OC)cc2)o1 (stereo not given) 0.66%, O=C1CCC(=O)N1c1nc2nc(-c3ccccc3)cc(-c3ccccc3)n2n1 3.94%, COc1ccccc1N1CCN(C(=S)Nc2ccc(S(=O)(=O)N3CCOCC3)cc2)CC1 -0.03%, CC(=O)N1CCN(CC(=O)Nc2cc(S(=O)(=O)N3CCOCC3)ccc2C)CC1 10.5%, Cc1ccc(S(=O)(=O)N2CCN(CC(=O)Nc3ccc(N4CCOCC4)cc3)CC2)cc1C 10.9%, CN1CCN(CC(=O)Nc2cc(S(=O)(=O)N3CCOCC3)ccc2Cl)CC1 8.7%, O=C(CN1CCN(c2ccc(O)cc2)CC1)Nc1cc(S(=O)(=O)N2CCCCC2)ccc1Cl 28.7%, O=S(=O)(c1ccc(NC(=S)N2CCN(c3ccccc3F)CC2)cc1)N1CCOCC1 11.6%, CC(NC(=O)Cn1c(NCCO)nc2ccccc21)c1ccccc1 (stereo not given) -0.56%, CCOc1ccc(C(=O)NC(C(=O)NCc2ccccc2OC)C(C)C)cc1 (stereo not given) 20.8%, Cc1ccc(CNC(=O)c2ccccc2NC(=O)CN2CC(C)OC(C)C2)cc1 (stereo not given) 2.54%, Cc1ccc(S(=O)(=O)N(C)C)cc1NC(=O)COC(=O)c1ccc2c(c1)NC(=O)CS2 2.57%, CC(CN1CCCCC1)OC(=O)c1ccc(Cl)cc1 (stereo not given) -0.49%, Cc1[nH]c2ccccc2c1-c1csc(NC(=O)CN2CCOCC2)n1 35.5%, Cc1[nH]c2ccccc2c1-c1csc(NC(=O)CSCCO)n1 23.2%, Cc1ccc(CNC(=O)COC(=O)c2cc3c(s2)CCC(C)C3)cc1 (stereo not given) 0.58%, C#CCOCCOCCOCCNc1nc(N2CCN(C(=O)Cn3cc(CCCN=C(N)N)nn3)CC2)nc(N2CCN(C(=O)[C@H](CCCCN)n3cc(CCCC)nn3)CC2)n1 10.3%, O=C(NC1CC1)c1scc2c1OCCO2 -3.94%, COC(C(=O)Nc1ccc(NC(=O)C(OC)c2ccccc2)cc1)c1ccccc1 (stereo not given) 0.71%, COc1ccc(CC(=O)N/N=C(\C)CC(=O)Nc2ccc3c(c2)OCCO3)cc1OC 8.47%, COc1cc(NC(=O)C/C(C)=N/NC(=O)C(OC)c2ccccc2)c(OC)cc1Cl (stereo not given) 7.44%, COc1ccc(CNC(=O)C/C(C)=N/NC(=O)Cc2ccc(OC)c(OC)c2)cc1 9.86%, CC(=O)NC(C)Cc1cn(Cc2ccccc2)c2ccccc12 (stereo not given) 19.1%, COC(=O)c1sc(NC(=O)c2cccc([N+](=O)[O-])c2)c(C(N)=O)c1C 9.65%, Cc1ccccc1CNCCCSc1ncccn1 11.1%, COc1ccc(CN2CCCCCC2)c(C)c1C 12.7%, CC(C)(C)c1cc2nc(N)nc(N)n2n1 8.32%, O=C(Nc1ccccc1Cl)c1ccc(COc2ccc3c(c2)CCC3)cc1 20.5%, CN(C(=O)CC(NC(=O)c1ccccc1Cl)c1ccccc1)c1ccccc1 (stereo not given) 12.8%, COc1cc2ccc3c(CCN(C)C)cc(OC)c(OC)c3c2cc1OC 6.37%, COc1cc2cccc(OC)c(=O)c2c(O)c1OC 2.12%, CC(=O)Nc1ccc(S(=O)(=O)Oc2ccccc2N2CCCCC2)cc1 2.71%, COc1ccc(/C=N/NC(=O)CC(=O)NCCc2ccccc2)cc1OC -5.15%, CCOc1cc(/C=N/NC(=O)C2CCCC2)ccc1O 36.2%, COc1ccccc1/C=N/NC(=O)CC(=O)NCCc1ccccc1 9.39%, Cc1ccc(/C=N\NC(=O)CC(=O)NCCc2ccccc2)cc1 7.24%, CCOc1ccc(/C=N\NC(=O)CC(=O)NCCc2ccccc2)cc1 4.85%, COc1cc(/C=N/n2cnnc2)ccc1OC(=O)c1ccco1 24.8%, COc1cc(/C=N/n2cnnc2)ccc1OC(=O)c1cccnc1 27.4%, CCOc1cc(/C=N/NC(=O)C(=O)N/N=C/c2ccc(O)c(OCC)c2)ccc1O 8.63%
